Hits are enriched below; roughly 19% of the tested compounds scored in any of these assays.
TDP1 cell noCPT = qHTS for Inhibitors of human tyrosyl-DNA phosphodiesterase 1 (TDP1): qHTS in cells in absence of CPT; DT40 Tdp1-/- hTDP1 cells, no CPT, ATP luminescence, 48 h; Potency, µM (doses to about 46.2 µM), usual class: inhibitors; 15% of 420,000 active; further: nearly all actives have a fitted effect of over 55% in size
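Chicken DT40 Tdp1-/- cells stably complemented with human TDP1 were seeded at 400 cells/well with DMSO in place of 20 nM camptothecin. After compound pinning, cells grew at least 48 hr at 37 °C; viability read by CellTiter-Glo luminescence.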
TDP1 cell CPT = DT40-hTDP1 cell growth loss with CPT. chicken DT40 Tdp1-/-;hTDP1 cells + 20 nM CPT, ATP luminescence, 48 h. Potency, µM (titrated, usually from 46.2 µM), actives largely listed as inhibitors. 12% of 420,000 active; further: nearly all actives have a fitted effect of over 55% in size
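Chicken DT40 Tdp1-/- cells complemented with human TDP1, 400 cells/well, exposed to compounds plus 20 nM camptothecin for at least 48 h at 37 C; viability read as ATP content by CellTiter-Glo luminescence.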
TDP1 inh = inhibitors of human tyrosyl-DNA phosphodiesterase TDP1; Q9NUW8; recombinant TDP1, AlphaScreen DNA substrate cleavage; Potency, µM (titrated, usually from 130 µM), hits mostly inhibitors; 0.28% of 350,000 active; AID 485290; further: nearly all actives have a fitted effect of over 40% in size
Target sequence (Q9NUW8 whole entry, looked up): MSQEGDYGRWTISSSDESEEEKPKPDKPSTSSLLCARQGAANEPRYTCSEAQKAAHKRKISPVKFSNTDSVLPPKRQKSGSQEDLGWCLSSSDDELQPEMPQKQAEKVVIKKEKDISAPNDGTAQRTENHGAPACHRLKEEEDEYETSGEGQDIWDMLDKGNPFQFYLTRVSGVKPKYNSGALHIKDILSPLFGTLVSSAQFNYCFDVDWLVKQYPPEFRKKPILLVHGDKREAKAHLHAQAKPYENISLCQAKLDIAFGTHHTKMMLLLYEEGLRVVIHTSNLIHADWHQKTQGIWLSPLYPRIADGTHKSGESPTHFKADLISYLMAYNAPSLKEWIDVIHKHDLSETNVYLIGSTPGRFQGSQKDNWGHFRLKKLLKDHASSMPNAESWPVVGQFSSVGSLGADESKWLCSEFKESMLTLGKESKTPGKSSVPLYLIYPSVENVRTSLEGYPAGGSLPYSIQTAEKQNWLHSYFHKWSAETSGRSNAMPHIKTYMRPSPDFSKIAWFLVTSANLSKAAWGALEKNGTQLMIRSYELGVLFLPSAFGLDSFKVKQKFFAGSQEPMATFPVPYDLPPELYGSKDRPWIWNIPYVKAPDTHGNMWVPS
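Enzyme-compound mixtures sat 15 min at room temperature, followed by a 5 min reaction with 15 nM final substrate and 10 min with AlphaScreen beads. Recombinant human Tdp1 was used at 1 nM final.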
IL-1B inflam inh = blocks inflammasome-driven IL-1 beta release | 4.7% of 360,000 active | activity change, % at 57.5 µM | THP-1 LPS/ATP IL-1B secretion, AlphaLISA, 16 h; active compounds read low | AID 743279; in the data active means activity change below about -50%; inconclusive means mostly about -30% to -49%
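Secreted IL-1B measured by AlphaLISA bead assay after 16 h compound exposure of THP-1 cells; compounds (final up to 57.5 uM) added 1 h before LPS (250 ng/mL) and ATP (1.25 mM) stimulation; lower signal means less secretion.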
Giardia kill = kills Giardia lamblia; Giardia lamblia trophozoite viability; activity change, % at 7.66 µM, hits read low; 0.15% of 340,000 active; in the data active means activity change below about -80%; inconclusive means between about -30% and that limit;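 further: parasites exposed to compound for two days anaerobically before the ATP read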
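Media and compound were dispensed first, then trophozoites at 100 cells/well; plates sat 48 hrs at 37 deg C without oxygen before ATP luminescence reagent was added and read after 15-30 min at room temperature.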
ELG1 DNA repair = inhibitors of ELG1-dependent DNA repair in HEK293T cells; HEK293T ELG1-luciferase reporter, luminescence, 16 h; DNA damage induced by 5-fluorouridine; Potency, µM (doses to about 46.1 µM), most hits filed as inhibitors; 2.3% of 330,000 active; AID 504467; further: nearly all actives have a fitted effect of over 55% in size
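Reporter activity after DNA damage by 5-fluorouridine is monitored. Compound-treated cells incubate 16 hr at 37 °C, then ONE-Glo is added for 30 min before luminescence reading.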
A number is an active result; n = inactive; u = inconclusive; x = no result shown; [ ] = remark or other dose. Unless noted, the call rests on the fitted dose curve; in most records, active means well fitted curve in the direction sought with a large enough effect; inconclusive means small, poorly fitted or top-dose-only effect, or another doubt; inactive means no such curve, though single readings can be large; an effect the other way counts as inactive or inconclusive.

SMILES	TDP1 cell noCPT	TDP1 cell CPT	TDP1 inh	IL-1B inflam inh	Giardia kill	ELG1 DNA repair
CCCOC1(NC(=O)c2ccccc2)C(C)=CC(=O)C=C1C	u	23.1µM	n	n	n	n
CC(Oc1ccc(F)cc1)C(=O)Nc1cc(S(=O)(=O)N2CCCCC2)ccc1N1CCOCC1 (centres undefined)	16µM	n	n	n	n	u
CCCCN(CC)CCCNC(=O)Cn1ncc2c3ccccc3n(Cc3ccccc3F)c2c1=O	12µM	13µM	n	x	x	x
C=CC[C@H](CC(=O)NCCO)C(=O)N[C@H](COC(=O)[C@H](CC=C)CC(=O)OC(C)(C)C)c1ccccc1	n	n	n	n	n	n
CCOC(=O)c1noc2ncn(CC(=O)Nc3ccc(C)c(F)c3)c(=O)c12	x	x	n	x	x	x
O=C(NCCn1cc(SCc2ccc(Br)cc2)c2ccccc21)c1cccs1	23µM	23µM	n	x	x	x
Cc1ccc(NC(=O)CSc2nnc(-c3n[nH]c4ccccc34)n2-c2ccccc2)c(C)c1	u	15µM	n	-51	n	23µM
O=C(NCCc1nnc2n1CCN(Cc1ccccn1)CC2)c1ccc(F)cc1	n	n	x	x	x	x
O=S(=O)(c1ccc(Br)cc1)c1nnn2c1nc(Nc1cccc(C(F)(F)F)c1)c1sccc12	n	n	n	x	x	x
Cc1ncc2c(c1CNC(=O)c1ccc3c(c1)OCO3)CCN(C(=O)c1coc3c1C(=O)CCC3)C2	n	n[9.04 µM]	x	x	x	x
Cc1ccc(C)c(Nc2cc(C(=O)NC3CCCC3)c3ccccc3n2)c1	u	n	n	x	x	x
Cc1ccccc1OCC(O)CN1CCN(CCN2C(=O)c3cccc4cccc(c34)C2=O)CC1 (centres undefined)	u	u	n	-87	n	23µM
COc1ccccc1N1C(=O)CC(N2CCN(c3ccc(Cl)cc3)CC2)C1=O (centres undefined)	n	n	x	n	n	n
c1coc(CNc2c3c(nc4ccccc24)CCC3)c1	23µM	16µM	n	-74	n	n
CCOc1ccc(CCN2C(=O)C(=O)N([C@@H](CC(C)C)CN3CCC[C@H]3CN3C(=O)C(=O)NC[C@@H]3CC(C)C)C[C@@H]2Cc2ccc(O)cc2)cc1	u	16µM	x	-72	x	x
N#CCC(=O)N/N=C/c1cn(Cc2ccccc2C#N)c2ccccc12	n	n	n	n	n	n
COc1cccc(-c2cc3nc(-c4ccccc4)cc(=O)n3[nH]2)c1	2.59µM	2.59µM	x	n	n	u
CC(=O)Nc1c(Cl)c(Cl)c2c(c1Cl)C(=O)c1cc(Cl)ccc1-2	u	u	x	n	n	x
CCN(CC)c1ccc(-c2n[nH]c(=S)n2-c2ccccc2C)cc1	18.4µM	20.6µM	n	n	n	u
Cc1cccc(-c2nc(CCNC(=O)COc3ccccc3)cs2)c1	u	u	n	x	x	x
C[C@H](NC(=O)N1CCn2c1nc1ccccc12)C(=O)NCCc1ccccc1	n	n	n	n	n	n
CCN(C(=O)COC(=O)CCCc1nc2ccccc2s1)c1c(N)n(Cc2ccccc2)c(=O)[nH]c1=O	u	u	x	n	n	x
CC(NC(=O)C1CCCN1S(=O)(=O)c1ccccc1)c1ccccc1 (centres undefined)	u	u	x	n	n	n
O=C(c1ccc(CSc2nc3ccncc3n2Cc2cccc(F)c2)cc1)N1CCCCCC1	16µM	u	n	x	x	x
CN(C)c1ccc(CN(CC2CCCO2)C(=O)COc2ccc(Cl)cc2)cc1 (centres undefined)	18.4µM	25.9µM	n	x	x	x
SMILES	TDP1 cell noCPT	TDP1 cell CPT	TDP1 inh	IL-1B inflam inh	Giardia kill	ELG1 DNA repair
Cc1ccc2cc(CNC(C)CO)c(N3CCC(O)CC3)nc2c1 (centres undefined)	n	n[9.04 µM]	x	x	x	x
COc1cc(CCC(=O)Nc2ccc(S(=O)(=O)NC3=NCCCCC3)cc2)cc(OC)c1OC	u	n	n	n	n	n
CCCNC(=O)C1(O)c2cc(Br)ccc2NC(=O)N1c1ccc(Cl)cc1 (centres undefined)	n	n	x	n	n	n
CCOc1ccc(NC(=O)c2ccc(NC(=S)NC3CCCCC3)cc2)cc1	u	20.6µM	n	n	n	u
CN(C)S(=O)(=O)c1cccc(NC(=O)C2CCCN(C(=O)c3ccc(Cl)cc3)C2)c1 (centres undefined)	14.6µM	u	x	n	x	x
COC(=O)c1sccc1NC(=O)CN(C)NS(=O)(=O)c1ccc(Cl)cc1	18µM	u	n	n	n	n
CCOc1ccc2oc(C(=O)Nc3ccc(N4CCOCC4)cc3)c(C)c2c1	u	n	n	n	n	x
CC(C)CN(c1ccccc1)S(=O)(=O)c1nnc(NC(=O)C(C)C)s1	n	n	x	n	n	n
CC(=O)Oc1cc(OC(C)=O)c2c(=O)cc(-c3ccc(OC(C)=O)c(OC(C)=O)c3)oc2c1	26.6µM	u	n	x	x	x
O=C(Cc1ccc(Cl)cc1Cl)Nc1ccc(OC(F)F)c(Cl)c1	u	u	n	n	n	n
COc1ccc(CCNC(=O)c2cnc3sc(N4CCCCC4)nn3c2=O)cc1OC	u	23µM	n	x	x	x
COc1ccc(CCc2ccc3cc(OC)ccc3n2)cc1	u	u	x	-55	n	x
COc1ccc(CN(C(=O)Nc2ccccc2)c2ccccn2)cc1OC	n	n	n	x	x	x
Cc1[nH]c2ccccc2c1N=Nc1ccc(F)cc1	u	u	n	u	n	n

Source: PubChem
